The supplement of paper PMC10849652
The full data set covers some 8,800 targets. This sample favours those with a hit. About 0.5% of all pairs of compound and target were hits. Values without a mark were called inactive.

Tests used:
Experiment in all cases: log2 fold change, soluble protein after heating vs DMSO (PISA); higher = thermal stabilisation; K562 lysate, 10 uM; active = over 0.2 and 3.5 SD of the protein, either way, in both replicates (recomputed)
lapatinib = compound: CS(=O)(=O)CCNCc1ccc(-c2ccc3ncnc(Nc4ccc(OCc5cccc(F)c5)c(Cl)c4)c3c2)o1 [lapatinib]
Outline: (§1)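 Log-two fold change in thermal stability relative to solvent controls is reported from duplicates. For each sample, crude K562 extract from dounce-homogenised pellets in PBS pH 7.4 with 1 mM MgCl2, at 1 mg/mL protein, was treated with 10 μM compound for 30 min. Aliquots heated for 3 min across 48°C-58°C were pooled, brought to 0.5% NP-40 at 4°C and cleared at 21,000xg for 90 min. The supernatant was quantified by TMTpro 16plex LC-MS/MS with channel sums equalised.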

pictilisib = compound: CS(=O)(=O)N1CCN(Cc2cc3nc(-c4cccc5[nH]ncc45)nc(N4CCOCC4)c3s2)CC1 [pictilisib]
Outline: as §1

crizotinib = compound: C[C@@H](Oc1cc(-c2cnn(C3CCNCC3)c2)cnc1N)c1c(Cl)ccc(F)c1Cl [crizotinib]
Outline: as §1

[1] = compound: C[C@H](C1=CC=C(C=C1)C(=O)NC2=C3C=CNC3=NC=C2)N
Outline: as §1

duvelisib = compound: C[C@H](Nc1ncnc2nc[nH]c12)c1cc2cccc(Cl)c2c(=O)n1-c1ccccc1 [duvelisib]
Outline: as §1

gandotinib = compound: Cc1cc(Nc2cc(CN3CCOCC3)c3nc(C)c(Cc4ccc(Cl)cc4F)n3n2)n[nH]1 [gandotinib]
Outline: as §1

tozasertib = compound: Cc1cc(Nc2cc(N3CCN(C)CC3)nc(Sc3ccc(NC(=O)C4CC4)cc3)n2)n[nH]1 [tozasertib]
Outline: as §1

doramapimod = compound: Cc1ccc(-n2nc(C(C)(C)C)cc2NC(=O)Nc2ccc(OCCN3CCOCC3)c3ccccc23)cc1 [doramapimod]
Outline: as §1

bafetinib = compound: Cc1ccc(NC(=O)c2ccc(CN3CC[C@H](N(C)C)C3)c(C(F)(F)F)c2)cc1Nc1nccc(-c2cncnc2)n1 [bafetinib]
Outline: as §1

[2] = compound: Cc1cccc(CC(=O)N2CCc3c2ccc(-c2cn(C)c4ncnc(N)c24)c3F)n1
Outline: as §1

Sequence of UniProt Q15233 (Q15233 whole entry, looked up): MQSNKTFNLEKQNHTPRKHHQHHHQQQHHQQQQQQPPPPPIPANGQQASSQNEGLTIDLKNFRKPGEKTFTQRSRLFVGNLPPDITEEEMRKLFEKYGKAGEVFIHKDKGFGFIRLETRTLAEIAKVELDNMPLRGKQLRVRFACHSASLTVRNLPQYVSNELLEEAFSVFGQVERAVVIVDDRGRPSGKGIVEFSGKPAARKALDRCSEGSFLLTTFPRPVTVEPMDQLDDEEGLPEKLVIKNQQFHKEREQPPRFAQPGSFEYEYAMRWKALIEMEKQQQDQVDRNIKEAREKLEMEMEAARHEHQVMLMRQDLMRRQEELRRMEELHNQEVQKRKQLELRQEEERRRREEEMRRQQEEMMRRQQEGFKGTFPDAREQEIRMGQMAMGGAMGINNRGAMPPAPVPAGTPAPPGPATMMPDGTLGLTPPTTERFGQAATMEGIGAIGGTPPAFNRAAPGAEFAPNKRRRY
Sequence of UniProt P22059 (P22059 whole entry, looked up): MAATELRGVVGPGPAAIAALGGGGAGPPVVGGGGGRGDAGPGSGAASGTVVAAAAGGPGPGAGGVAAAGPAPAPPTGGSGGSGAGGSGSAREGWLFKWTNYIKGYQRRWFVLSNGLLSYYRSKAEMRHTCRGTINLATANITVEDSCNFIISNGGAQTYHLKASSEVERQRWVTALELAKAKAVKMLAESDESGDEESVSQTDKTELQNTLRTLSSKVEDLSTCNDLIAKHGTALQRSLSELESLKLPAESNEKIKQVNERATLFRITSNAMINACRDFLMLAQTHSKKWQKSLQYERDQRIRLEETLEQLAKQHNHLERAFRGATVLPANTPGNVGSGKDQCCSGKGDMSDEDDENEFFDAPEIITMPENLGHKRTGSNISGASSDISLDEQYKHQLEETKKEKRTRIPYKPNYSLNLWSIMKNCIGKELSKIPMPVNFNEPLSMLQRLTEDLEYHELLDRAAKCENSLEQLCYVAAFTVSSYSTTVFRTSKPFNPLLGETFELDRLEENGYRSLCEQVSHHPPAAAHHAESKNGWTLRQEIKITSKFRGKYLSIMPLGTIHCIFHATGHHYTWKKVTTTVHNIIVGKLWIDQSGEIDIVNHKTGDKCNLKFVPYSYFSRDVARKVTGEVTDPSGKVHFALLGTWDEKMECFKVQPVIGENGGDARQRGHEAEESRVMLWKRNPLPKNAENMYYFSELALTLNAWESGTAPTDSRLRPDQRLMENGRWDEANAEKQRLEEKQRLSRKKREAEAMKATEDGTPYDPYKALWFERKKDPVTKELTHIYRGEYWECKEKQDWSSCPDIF
Sequence of UniProt P00156 (P00156 whole entry, looked up): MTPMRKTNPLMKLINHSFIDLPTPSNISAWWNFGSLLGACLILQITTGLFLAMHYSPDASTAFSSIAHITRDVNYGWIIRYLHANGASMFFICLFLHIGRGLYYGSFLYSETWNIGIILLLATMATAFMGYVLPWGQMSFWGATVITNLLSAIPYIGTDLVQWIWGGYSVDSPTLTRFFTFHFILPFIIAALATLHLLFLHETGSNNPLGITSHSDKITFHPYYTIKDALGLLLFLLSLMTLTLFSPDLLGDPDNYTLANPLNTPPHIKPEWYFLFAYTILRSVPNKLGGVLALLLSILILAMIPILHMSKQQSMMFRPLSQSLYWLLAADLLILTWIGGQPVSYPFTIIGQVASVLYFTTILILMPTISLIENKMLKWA
Sequence of UniProt P43246 (P43246 whole entry, looked up): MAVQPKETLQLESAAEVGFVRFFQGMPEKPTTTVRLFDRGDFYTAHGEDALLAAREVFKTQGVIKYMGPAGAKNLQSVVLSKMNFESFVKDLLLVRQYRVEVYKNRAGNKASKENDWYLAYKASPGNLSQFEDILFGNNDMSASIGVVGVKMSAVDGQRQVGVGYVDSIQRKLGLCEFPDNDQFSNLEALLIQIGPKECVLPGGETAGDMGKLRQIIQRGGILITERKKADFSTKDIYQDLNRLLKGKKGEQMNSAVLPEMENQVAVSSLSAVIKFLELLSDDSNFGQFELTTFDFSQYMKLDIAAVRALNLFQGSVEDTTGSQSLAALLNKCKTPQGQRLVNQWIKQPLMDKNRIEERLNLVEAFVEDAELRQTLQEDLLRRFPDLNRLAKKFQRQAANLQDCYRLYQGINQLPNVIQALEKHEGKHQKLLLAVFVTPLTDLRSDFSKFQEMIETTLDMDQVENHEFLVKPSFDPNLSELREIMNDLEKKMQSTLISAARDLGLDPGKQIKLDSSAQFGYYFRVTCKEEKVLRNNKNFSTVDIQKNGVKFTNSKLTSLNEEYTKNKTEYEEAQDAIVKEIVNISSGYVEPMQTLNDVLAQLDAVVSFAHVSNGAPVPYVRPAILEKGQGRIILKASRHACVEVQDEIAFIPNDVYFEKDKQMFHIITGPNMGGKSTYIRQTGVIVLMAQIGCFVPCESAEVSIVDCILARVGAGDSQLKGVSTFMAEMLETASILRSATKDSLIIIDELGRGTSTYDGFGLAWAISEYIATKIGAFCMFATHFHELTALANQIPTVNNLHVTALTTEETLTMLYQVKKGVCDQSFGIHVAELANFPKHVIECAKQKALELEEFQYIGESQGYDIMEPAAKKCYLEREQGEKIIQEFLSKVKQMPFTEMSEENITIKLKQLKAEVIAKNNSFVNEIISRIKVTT
Sequence of UniProt Q99836 (Q99836 whole entry, looked up): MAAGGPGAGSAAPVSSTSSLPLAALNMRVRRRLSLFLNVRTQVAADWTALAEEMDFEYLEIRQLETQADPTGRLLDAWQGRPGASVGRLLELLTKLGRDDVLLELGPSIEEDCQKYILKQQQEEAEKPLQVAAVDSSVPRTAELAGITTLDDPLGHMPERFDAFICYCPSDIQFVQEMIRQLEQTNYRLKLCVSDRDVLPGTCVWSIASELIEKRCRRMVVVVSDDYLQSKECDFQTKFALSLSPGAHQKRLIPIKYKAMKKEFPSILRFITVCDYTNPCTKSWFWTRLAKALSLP
Sequence of UniProt Q8TDX7 (Q8TDX7 whole entry, looked up): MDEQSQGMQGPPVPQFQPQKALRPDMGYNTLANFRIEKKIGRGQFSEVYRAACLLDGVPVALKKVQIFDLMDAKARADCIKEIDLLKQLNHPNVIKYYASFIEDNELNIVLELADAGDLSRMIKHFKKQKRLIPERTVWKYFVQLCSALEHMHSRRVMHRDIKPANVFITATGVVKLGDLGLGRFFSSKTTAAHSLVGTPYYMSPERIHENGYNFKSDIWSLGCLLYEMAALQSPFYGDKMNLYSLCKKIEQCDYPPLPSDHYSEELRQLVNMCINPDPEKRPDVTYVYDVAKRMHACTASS
Sequence of UniProt Q15843 (Q15843 whole entry, looked up): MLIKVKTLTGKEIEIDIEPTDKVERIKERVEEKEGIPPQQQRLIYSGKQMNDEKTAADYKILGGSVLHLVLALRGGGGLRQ
Sequence of UniProt O94916 (O94916 whole entry, looked up): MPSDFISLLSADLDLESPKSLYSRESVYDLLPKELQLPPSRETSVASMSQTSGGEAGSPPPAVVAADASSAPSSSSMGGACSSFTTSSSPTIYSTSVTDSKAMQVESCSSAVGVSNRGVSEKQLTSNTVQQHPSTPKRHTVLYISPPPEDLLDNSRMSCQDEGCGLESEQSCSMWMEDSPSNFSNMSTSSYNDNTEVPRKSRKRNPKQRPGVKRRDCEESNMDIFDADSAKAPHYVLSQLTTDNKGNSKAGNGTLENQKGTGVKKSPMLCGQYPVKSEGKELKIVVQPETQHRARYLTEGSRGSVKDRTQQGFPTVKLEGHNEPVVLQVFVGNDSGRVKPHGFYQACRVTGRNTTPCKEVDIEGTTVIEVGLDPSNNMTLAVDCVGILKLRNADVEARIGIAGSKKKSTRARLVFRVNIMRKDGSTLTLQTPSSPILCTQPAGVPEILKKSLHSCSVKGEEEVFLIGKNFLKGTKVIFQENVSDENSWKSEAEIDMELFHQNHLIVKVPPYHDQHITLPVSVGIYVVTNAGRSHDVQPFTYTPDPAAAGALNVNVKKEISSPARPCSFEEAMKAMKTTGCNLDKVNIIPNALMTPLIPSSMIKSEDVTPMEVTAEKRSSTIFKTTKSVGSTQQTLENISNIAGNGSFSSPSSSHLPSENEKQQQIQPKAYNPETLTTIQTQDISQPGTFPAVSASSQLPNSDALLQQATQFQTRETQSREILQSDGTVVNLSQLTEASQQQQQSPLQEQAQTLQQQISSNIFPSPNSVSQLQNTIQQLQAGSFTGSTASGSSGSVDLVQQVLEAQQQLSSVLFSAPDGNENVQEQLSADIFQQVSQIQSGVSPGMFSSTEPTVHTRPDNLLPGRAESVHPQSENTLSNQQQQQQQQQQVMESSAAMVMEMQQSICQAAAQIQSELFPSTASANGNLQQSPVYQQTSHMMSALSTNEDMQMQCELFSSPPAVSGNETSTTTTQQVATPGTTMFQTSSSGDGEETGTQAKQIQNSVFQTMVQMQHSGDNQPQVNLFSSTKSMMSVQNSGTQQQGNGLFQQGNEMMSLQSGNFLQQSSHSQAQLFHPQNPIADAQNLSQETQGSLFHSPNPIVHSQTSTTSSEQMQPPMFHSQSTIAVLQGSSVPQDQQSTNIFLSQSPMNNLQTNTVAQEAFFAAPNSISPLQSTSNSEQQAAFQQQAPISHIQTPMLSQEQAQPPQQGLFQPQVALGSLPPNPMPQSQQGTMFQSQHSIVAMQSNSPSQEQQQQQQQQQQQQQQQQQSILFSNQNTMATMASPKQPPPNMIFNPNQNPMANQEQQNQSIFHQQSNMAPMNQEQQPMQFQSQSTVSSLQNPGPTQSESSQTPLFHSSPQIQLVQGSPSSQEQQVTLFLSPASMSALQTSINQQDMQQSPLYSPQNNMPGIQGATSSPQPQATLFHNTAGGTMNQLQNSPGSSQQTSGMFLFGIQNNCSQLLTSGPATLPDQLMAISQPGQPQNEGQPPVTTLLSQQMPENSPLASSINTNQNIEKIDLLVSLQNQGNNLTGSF
Sequence of UniProt Q9NZJ9 (Q9NZJ9 whole entry, looked up): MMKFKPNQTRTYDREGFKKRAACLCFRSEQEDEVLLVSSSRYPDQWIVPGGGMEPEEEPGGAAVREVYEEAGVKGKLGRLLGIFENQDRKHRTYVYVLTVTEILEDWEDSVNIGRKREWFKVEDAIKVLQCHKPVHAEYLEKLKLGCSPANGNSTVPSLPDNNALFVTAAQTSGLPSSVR

Row | Target | log2 fold change (lapatinib) | log2 fold change (pictilisib) | log2 fold change (crizotinib) | log2 fold change [1] | log2 fold change (duvelisib) | log2 fold change (gandotinib) | log2 fold change (tozasertib) | log2 fold change (doramapimod) | log2 fold change (bafetinib) | log2 fold change [2]
1 | PAN2 isoform 2 (UniProt Q504Q3) | -0.044 | 0.045 | -0.085 | 0.003 | 0.041 | -0.053 | 0.27 (active) | 0.09 | -0.108 | 0.084
2 | PBK (UniProt Q96KB5) | -0.024 | -0.011 | -0.005 | 0.013 | -0.006 | -0.066 | -0.005 | -0.021 | -0.02 | -0.01
3 | PAIP2 (UniProt Q9BPZ3) | 0.013 | -0.036 | 0.021 | -0.008 | -0.04 | 0.022 | 0.035 | 0.043 | 0.073 | 0.02
4 | NFIC (UniProt P08651) | -0.004 | 0.109 | 0.007 | -0.361 | -0.002 | 0.237 | 0.035 | 0.139 | -0.038 | 0.003
5 | OSBP (UniProt P22059) | -0.101 | -0.046 | 0.007 | 0 | 0.037 | -0.072 | -0.015 | -0.028 | -0.093 | 0.03
6 | NUP98 (UniProt P52948) | 0.007 | -0.041 | 0.017 | -0.014 | -0.04 | 0.01 | -0.033 | -0.024 | -0.024 | 0.043
7 | NEDD8 (UniProt Q15843) | 0.04 | 0.028 | 0.041 | 0.19 | 0.019 | -0.062 | 0.06 | -0.049 | -0.117 | -0.107
8 | NEK7 (UniProt Q8TDX7) | -0.035 | -0.018 | -0.045 | -0.062 | -0.026 | -0.031 | -0.022 | 0.016 | -0.026 | 0.15
9 | NQO1 (UniProt P15559) | -0.055 | -0.048 | -0.04 | -0.074 | 0.012 | 0.009 | 0.022 | -0.333 (active) | -0.023 | 0.262 (active)
10 | NFAT5 isoform 5 (UniProt O94916) | 0.033 | -0.002 | 0.053 | -0.053 | -0.041 | 0.045 | -0.039 | 0.007 | -0.041 | 0.008
11 | MYD88 isoform 6 (UniProt Q99836) | 0.014 | -0.006 | -0.007 | -0.032 | 0.03 | -0.009 | 0.068 | 0.019 | -0.018 | 0
12 | NONO (UniProt Q15233) | -0.004 | 0.001 | 0.011 | 0.071 | -0.01 | -0.06 | 0.028 | -0.014 | -0.033 | -0.04
13 | OLA1 (UniProt Q9NTK5) | -0.009 | 0.013 | -0.005 | -0.088 | 0.007 | -0.035 | 0.025 | 0.018 | 0.024 | 0.052
14 | NFATC2 (UniProt Q13469) | -0.003 | 0.03 | -0.021 | 0.085 | -0.017 | 0.133 | 0 | 0.059 | -0.02 | 0.117
15 | ORC5 (UniProt O43913) | -0.014 | -0.049 | -0.137 | -0.009 | -0.016 | -0.113 | -0.023 | 0.027 | -0.069 | 0.045
16 | NGLY1 (UniProt Q96IV0) | -0.017 | -0.002 | -0.058 | 0.038 | -0.001 | -0.053 | -0.025 | -0.013 | -0.048 | 0.04
17 | PAK4 (UniProt O96013) | -0.147 | 0.139 | 0.037 | 0.163 | 0.05 | 0.709 (active) | 0.18 | -0.236 | -0.011 | -0.12
18 | ORC3 isoform 2 (UniProt Q9UBD5) | -0.014 | -0.011 | -0.119 | -0.008 | -0.025 | -0.097 | -0.024 | -0.009 | -0.046 | 0.001
19 | MT-CYB (UniProt P00156) | -0.054 | -0.025 | -0.126 | -0.856 (active) | 0.094 | 0.568 (active) | -0.074 | -0.05 | 0.05 | 0.385
20 | MT-ND1 (UniProt P03886) | -0.025 | -0.03 | -0.062 | -0.342 (active) | -0.052 | 0.061 | -0.074 | 0.041 | 0.022 | 0.007
21 | ORC2 (UniProt Q13416) | 0.016 | -0.049 | -0.074 | 0.063 | -0.068 | -0.087 | -0.017 | -0.007 | -0.034 | 0.011
22 | MSH2 (UniProt P43246) | -0.005 | -0.003 | -0.04 | 0.028 | -0.001 | -0.068 | 0.002 | 0.013 | -0.026 | 0.002
23 | NFATC4 isoform 2 (UniProt Q14934) | 0.039 | 0.003 | -0.132 | -0.187 | -0.006 | 0.04 | 0.084 | 0.026 | -0.305 | 0.192
24 | OCRL (UniProt Q01968) | 0.008 | -0.029 | -0.047 | -0.029 | -0.013 | -0.009 | 0 | 0.033 | 0.001 | 0.047
25 | NCAPG2 (UniProt Q86XI2) | -0.062 | -0.006 | -0.048 | -0.108 | -0.052 | -0.011 | 0.023 | 0.062 | -0.074 | 0.143
26 | NPTN (UniProt Q9Y639) | -0.057 | -0.045 | -0.058 | -0.011 | 0.049 | 0.003 | 0.007 | 0.056 | -0.029 | 0.011
27 | N4BP2 (UniProt Q86UW6) | 0.003 | 0.054 | 0.002 | -0.236 (active) | 0.028 | 0.014 | -0.032 | -0.015 | -0.038 | 0.149
28 | MVB12A (UniProt Q96EY5) | 0.012 | -0.027 | -0.025 | 0 | -0.04 | -0.031 | -0.046 | 0.012 | -0.015 | -0.031
29 | NUP133 (UniProt Q8WUM0) | -0.007 | -0.01 | -0.093 | -0.075 | -0.01 | 0.251 (active) | 0.042 | 0.061 | -0.074 | 0.218
30 | NUDT4 isoform 2 (UniProt Q9NZJ9) | -0.002 | 0.006 | -0.018 | -0.055 | -0.013 | 0.061 | 0.065 | -0.009 | -0.006 | 0.011
